# Records with an inconclusive call do not appear. Values without a mark were called inactive. The source made the active and inactive calls. Calls follow the shape of the dose curve; as a rule, active = well fitted curve in the direction sought with a large enough effect; inconclusive = small, poorly fitted or top-dose-only effect, or another doubt; inactive = no such curve, though single readings can be large or run the other way.
# Test: qHTS Assay for Identifying Gametocytocidal Compounds (AID 743244);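 as to max response: actives lower the fluorescent signal which means gametocytes are killed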
# Settings: P. falciparum 3D7 stage III-V gametocytes, alamarBlue, 72 h; max response: stronger effect = lower value
# Outline: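 Stage III-V P. falciparum 3D7 gametocytes, 20,000 per well, were exposed to compounds for 72 h at 37C, 5% CO2. AlamarBlue was then added for 24 h and viability was read as fluorescence at Ex 525/Em 598 nm.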
# % is scaled to controls: 0 for no effect and ±100 for the full control effect; potency is read from the fitted curve at half-maximal effect.
SMILES,max response,Potency
CC(C)Cn1cnc2c(N)nc3ccccc3c21,-6.2%,–
CCOC(=O)c1ccc(C#Cc2ccc3c(c2)C(C)(C)CCS3)nc1,32%,–
CCN[C@H]1C[C@H](C)S(=O)(=O)c2sc(S(N)(=O)=O)cc21,4.01%,–
COc1ccc(-c2ccc3cc(C(=O)O)ccc3c2)cc1C12CC3CC(CC(C3)C1)C2,23.8%,–
CCOC(=O)[C@H](CCc1ccccc1)N[C@H]1CS[C@H](c2cccs2)CN(CC(=O)O)C1=O,3.7%,–
CCC(=O)O[C@]1(C(=O)SCF)[C@H](C)C[C@H]2[C@@H]3C[C@H](F)C4=CC(=O)C=C[C@]4(C)[C@@]3(F)[C@@H](O)C[C@@]21C,-5%,–
C#CCN[C@@H]1CCc2ccccc21,-0.979%,–
O=P(O)(O)C(O)(Cc1cccnc1)P(=O)(O)O,8.36%,–
CCCc1cc(C(N)=S)ccn1,4.17%,–
CC(N)C12CC3CC(CC(C3)C1)C2 (stereo not given),26.1%,–
O[C@@H](CNC[C@H](O)[C@H]1CCc2cc(F)ccc2O1)[C@@H]1CCc2cc(F)ccc2O1,–,11.2 µM (active)
O=c1oc2c(O)c(O)cc3c(=O)oc4c(O)c(O)cc1c4c23,10.2%,–
Cc1onc(-c2ccccc2Cl)c1C(=O)N[C@@H]1C(=O)N2[C@@H]1SC(C)(C)[C@@H]2C(=O)O,-11.3%,–
COC(=O)Nc1nc2ccc(C(=O)c3ccccc3)cc2[nH]1,-6.13%,–
CCOCC(O)COc1ccc(NC(=O)CC[S+](C)C)cc1 (stereo not given),2.79%,–

# — PubChem BioAssay (NCATS)
